Consider eight compounds from PubChem BioAssay (NCI).

Compounds without any hit were thinned out: in the full panel of roughly 83,000, 20% have a hit.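 The endpoint reported here, percent growth, reads 100 for growth as untreated, 0 for no net growth and -100 for all cells dead.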 A number with no mark means an inactive call. The source made the active and inactive calls. How the source made its calls: active means growth percent below 10; inactive means the rest.

Among the test systems are NCI-H23 lung; NCI-H226 lung; NCI-H322M lung; HOP-62 NSCLC; NCI-H460 lung; HOP-92 NSCLC; NCI-H522 lung; A549/ATCC NSCLC; 786-0 renal; COLO 205 colon; DU-145 prostate; K-562 leukemia; MALME-3M melanoma; MDA-MB-231 breast; SF-268 CNS; SF-295 CNS; SF-539 CNS; UACC-257 melanoma; M14 melanoma; RXF 393 renal.
What all share (experiment): NCI-60 one-dose screen, 48 h (100 = growth as untreated, 0 = no growth, -100 = all killed)
What all share (settings): 10 µM unless noted

Take `CC(=O)Oc1cc2cnc3c4cc(OC(C)=O)c(OC(C)=O)cc4ccc3c2cc1OC(C)=O`: the growth in the experiment with NCI-H23 lung was 25.4%; with NCI-H226 lung, 36.4%; with NCI-H322M lung it was 5.6% (active); in the experiment on HOP-62 NSCLC it was 28.7%; in the experiment with NCI-H460 lung, 9.99% (active); with HOP-92 NSCLC, 18.6%. Also, the growth with NCI-H522 lung was -28.8% (active); in the experiment on A549/ATCC NSCLC, 25.5%; with 786-0 renal, 18.9%; in the experiment on COLO 205 colon it was 78%; with DU-145 prostate, 16.6%; with K-562 leukemia, 6.46% (active). The growth is 6.96% (active) in the experiment on MALME-3M melanoma; 26.3% in the experiment with MDA-MB-231 breast; 12.2% with SF-268 CNS; 13.9% with SF-295 CNS; -10.8% (active) with SF-539 CNS; 20.6% in the experiment on UACC-257 melanoma. Besides, in the experiment on M14 melanoma, the growth is 13.9%.

For `Nc1cc2nc3ccccc3sc-2cc1=O`, the growth in the experiment on NCI-H23 lung is 50%; in the experiment with NCI-H226 lung, 84.4%; in the experiment with NCI-H322M lung, 93.8%; with HOP-62 NSCLC, 63.9%; in the experiment on NCI-H460 lung, 75%; with HOP-92 NSCLC, 101%. Further, the growth is 66% in the experiment on NCI-H522 lung; 27.3% with A549/ATCC NSCLC; 97.7% in the experiment on 786-0 renal; 104% with COLO 205 colon; 21.5% with DU-145 prostate; 28.5% in the experiment on K-562 leukemia. In addition, the growth was -7% (active) in the experiment with MALME-3M melanoma; 59.2% with MDA-MB-231 breast; 78.1% with SF-268 CNS; 65.9% in the experiment on SF-295 CNS; 98% in the experiment on SF-539 CNS; 50.8% in the experiment with UACC-257 melanoma. Further, the growth with M14 melanoma was 81.2%.

In the case of `Cc1cc2c(cc1C)NC1=C(N2)OC(c2c3ccccc3cc3ccccc23)C1=O` (configuration not stated), the growth in the experiment on NCI-H23 lung is 15.2%; in the experiment on NCI-H226 lung, 52%; with NCI-H322M lung, 45.9%; with HOP-62 NSCLC it was 31.9%; with NCI-H460 lung, 2.12% (active); in the experiment on HOP-92 NSCLC, 71.9%. Besides, the growth is -5.18% (active) in the experiment on NCI-H522 lung; 26.7% with A549/ATCC NSCLC; 29.9% in the experiment on 786-0 renal; -40.7% (active) with COLO 205 colon; 16.7% in the experiment on DU-145 prostate; 9.62% (active) in the experiment on K-562 leukemia. Moreover, the growth is 13.9% with MALME-3M melanoma; 24.2% with RXF 393 renal; 39.3% in the experiment with SF-268 CNS; -1.93% (active) in the experiment on SF-295 CNS; -21.9% (active) with SF-539 CNS; 65.5% in the experiment with UACC-257 melanoma. Moreover, the growth with M14 melanoma is 10%.

As for `CNC(=S)N/N=C/CSC/C=N/NC(=S)NC`, the growth in the experiment with NCI-H23 lung was 85.2%; with NCI-H226 lung, 104%; with NCI-H322M lung, 106%; with HOP-62 NSCLC, 90.5%; in the experiment on NCI-H460 lung, 70.5%; with HOP-92 NSCLC it was 101%. Also, the growth is 18.7% in the experiment on NCI-H522 lung; 62.8% with A549/ATCC NSCLC; 96.1% in the experiment with 786-0 renal; 39.1% in the experiment with COLO 205 colon; 88.5% in the experiment with DU-145 prostate; 15.8% in the experiment on K-562 leukemia. The growth is 72% in the experiment on MALME-3M melanoma; 83.4% in the experiment on MDA-MB-231 breast; 102% in the experiment with SF-268 CNS; 108% with SF-295 CNS; 105% with SF-539 CNS; 67.7% with UACC-257 melanoma. Further, the growth with M14 melanoma is 92.5%.

`CC(=O)OCC(=O)C1CCC=CC1OC(C)=O` (configuration not stated): the growth in the experiment with NCI-H23 lung was 97.7%; with NCI-H226 lung, 92.6%; in the experiment with NCI-H322M lung it was 88.8%; in the experiment on HOP-62 NSCLC, 86.3%; in the experiment with NCI-H460 lung it was 108%; with HOP-92 NSCLC it was 98.9%. Also, the growth is 75.1% in the experiment on NCI-H522 lung; 94.4% in the experiment with A549/ATCC NSCLC; 99.2% in the experiment on 786-0 renal; 110% with COLO 205 colon; 103% in the experiment with DU-145 prostate; 98.9% with K-562 leukemia. Moreover, the growth was 74.2% in the experiment on MALME-3M melanoma; 109% with MDA-MB-231 breast; 106% in the experiment with SF-268 CNS; 94.8% in the experiment on SF-295 CNS; 103% in the experiment on SF-539 CNS; 92.6% in the experiment on UACC-257 melanoma. Also, the growth in the experiment on M14 melanoma was 96.9%.

For the compound `CCN(CC)c1ccc(CNc2cc(C)nc3ccc(OC)cc23)cc1`, the growth with NCI-H23 lung is 21.2%; in the experiment with NCI-H226 lung, 75.8%; in the experiment with NCI-H322M lung, -5.55% (active); in the experiment on HOP-62 NSCLC, 102%; in the experiment on NCI-H460 lung it was -39.4% (active); with HOP-92 NSCLC, 20.7%. Besides, the growth in the experiment with NCI-H522 lung was 24.6%; with A549/ATCC NSCLC it was 70.2%; in the experiment on 786-0 renal, 73.7%; in the experiment on COLO 205 colon it was -75.2% (active); in the experiment on DU-145 prostate, 58.7%; with K-562 leukemia, -35.6% (active). Further, the growth is -77.5% (active) with MALME-3M melanoma; 77% in the experiment with RXF 393 renal; 72.7% with SF-268 CNS; 16.5% in the experiment with SF-295 CNS; 76% in the experiment with SF-539 CNS; 18.7% in the experiment with UACC-257 melanoma. Also, the growth in the experiment on M14 melanoma was 48.8%.

In the case of `CN1CCCCC1CCN1c2ccccc2Sc2ccc(Cl)cc21` (configuration not stated), the growth was 77.4% in the experiment with NCI-H23 lung; 93.5% in the experiment on NCI-H226 lung; 59% in the experiment with NCI-H322M lung; 84.3% in the experiment with HOP-62 NSCLC; 71.2% in the experiment on NCI-H460 lung; 53.3% in the experiment with HOP-92 NSCLC. Besides, the growth in the experiment on NCI-H522 lung was 65.5%; in the experiment with A549/ATCC NSCLC, 67.4%; in the experiment on 786-0 renal, 61.1%; in the experiment on COLO 205 colon, 58.7%; in the experiment with DU-145 prostate, 67%; in the experiment with K-562 leukemia it was 7.99% (active). The growth in the experiment with MALME-3M melanoma is 83.2%; in the experiment on MDA-MB-231 breast, 65.9%; in the experiment on SF-268 CNS, 65.8%; in the experiment with SF-295 CNS, 76.6%; with SF-539 CNS, 90.9%; in the experiment on UACC-257 melanoma, 67.4%. For the same compound, the growth in the experiment with M14 melanoma was 45.2%.

As to `CCc1ccccc1NC(=O)c1sc2nc3c(cc2c1N)C(=O)CCC3`, the growth with NCI-H23 lung was 38.2%; in the experiment on NCI-H226 lung, 67.3%; in the experiment on NCI-H322M lung, 46.3%; in the experiment with HOP-62 NSCLC, 35.5%; in the experiment on NCI-H460 lung it was 6.42% (active); with HOP-92 NSCLC, 84.8%. Further, the growth in the experiment on NCI-H522 lung was -11.6% (active); in the experiment with A549/ATCC NSCLC, 21.5%; in the experiment on 786-0 renal it was 35.1%; with COLO 205 colon it was -7.87% (active); in the experiment on DU-145 prostate, 2.55% (active); in the experiment with K-562 leukemia it was 11%. Moreover, the growth with MALME-3M melanoma is 60.8%; in the experiment on MDA-MB-231 breast, 36.6%; with SF-268 CNS it was 40.4%; with SF-295 CNS it was -3.21% (active); with SF-539 CNS it was -1.47% (active); in the experiment on UACC-257 melanoma, 65%. In addition, the growth with M14 melanoma was 15.1%.
